Measured values published in PubChem BioAssay (NCATS).
Records with an inconclusive call do not appear. A call without a number means that no potency is given here. The source made the active and inactive calls. Calls follow the shape of the dose curve; as a rule, active = well fitted curve in the direction sought with a large enough effect; inconclusive = small, poorly fitted or top-dose-only effect, or another doubt; inactive = no such curve, though single readings can be large; an effect the other way counts as inactive or inconclusive.

What was measured:
[1] = qHTS of pediatric cancer cell lines to identify multiple opportunities for drug repurposing: Primary screen for RD cells (AID 1347104); also: nearly all actives have a fitted effect of over 55% in size
Summary of the method: (§1)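 Cells seeded at 500-1,000 cells/well in growth media, rested 5 hours at 37 degrees C, 5% CO2, then dosed; MIPE compounds at 11-point (from 0.78 nM) and NPC at 8-point (from 0.59 nM) final concentrations. Viability by CellTiter-Glo luminescence after 48 hours.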

[2] = qHTS of pediatric cancer cell lines to identify multiple opportunities for drug repurposing: Primary screen for MG 63 (6-TG R) cells (AID 1347105); also: nearly all actives have a fitted effect of over 50% in size
Summary of the method: as §1

[3] = qHTS of pediatric cancer cell lines to identify multiple opportunities for drug repurposing: Primary screen for control Hh wild type fibroblast cells (AID 1347106);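 also: series mostly up to about 46 µM; a drop in luminescence marks cytotoxicity and a rise apparent proliferation; nearly all actives have a fitted effect of over 55% in size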
Summary of the method: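 Cells (500-1,000/well) in growth media were settled 5 h at 37 degrees C, then given compounds for 48 h. Viability was read as CellTiter-Glo luminescence. Primary runs used MIPE at 11 points (0.78 nM-46 µM) and NPC at 8 points (0.59 nM-46 µM); follow-ups used 11 points.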

[4] = qHTS of pediatric cancer cell lines to identify multiple opportunities for drug repurposing: Primary screen for Rh30 cells (AID 1347107); also: series mostly up to about 46 µM; nearly all actives have a fitted effect of over 75% in size
Summary of the method: (§2)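 Cells (500-1,000/well) rested 5 h, then received compounds for 48 h; metabolically active cells were measured by CellTiter-Glo luminescence. Final concentrations spanned up to 46 µM (MIPE, 11-point) or 0.59 nM-46 µM (NPC, 8-point) in primary screens, 11-point in follow-ups.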

[5] = qHTS of pediatric cancer cell lines to identify multiple opportunities for drug repurposing: Primary screen for Rh41 cells (AID 1347108);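 also: series mostly up to about 46 µM; luminescence drop marks cytotoxic hits; nearly all actives have a fitted effect of over 70% in size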
Summary of the method: as §1

[6] = qHTS of pediatric cancer cell lines to identify multiple opportunities for drug repurposing: Confirmatory screen for NB1643 cells (AID 1347109); also: nearly all actives have a fitted effect of over 45% in size
Summary of the method: as §2

[7] = qHTS of pediatric cancer cell lines to identify multiple opportunities for drug repurposing: Confirmatory screen for A673 cells (AID 1347110);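 also: cells exposed to compound for 48 h before the viability read; nearly all actives have a fitted effect of over 65% in size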
Summary of the method: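 Cells plated at 500-1,000/well were treated five hours later with multi-point dilutions up to 46 µM final. After two days, CellTiter-Glo was added and luminescence read.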

[8] = qHTS of pediatric cancer cell lines to identify multiple opportunities for drug repurposing: Confirmatory screen for BT-12 cells (AID 1347112); also: nearly all actives have a fitted effect of over 55% in size
Summary of the method: as §2

[9] = qHTS of pediatric cancer cell lines to identify multiple opportunities for drug repurposing: Confirmatory screen for NB-EBc1 cells (AID 1347115);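 also: cells exposed to compound for 48 h before the viability read; nearly all actives have a fitted effect of over 45% in size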
Summary of the method: as §2

[10] = qHTS of pediatric cancer cell lines to identify multiple opportunities for drug repurposing: Confirmatory screen for BT-37 cells (AID 1347117);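 also: viability measured after 48 h of compound exposure; nearly all actives have a fitted effect of over 55% in size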
Summary of the method: as §2

[11] = qHTS of pediatric cancer cell lines to identify multiple opportunities for drug repurposing: Confirmatory screen for MG 63 (6-TG R) cells (AID 1347119); also: nearly all actives have a fitted effect of over 55% in size
Summary of the method: as §2

[12] = qHTS of pediatric cancer cell lines to identify multiple opportunities for drug repurposing: Confirmatory screen for control Hh wild type fibroblast cells (AID 1347121); also: nearly all actives have a fitted effect of over 70% in size
Summary of the method: as §2

[13] = qHTS of pediatric cancer cell lines to identify multiple opportunities for drug repurposing: Confirmatory screen for U-2 OS cells (AID 1347122); also: nearly all actives have a fitted effect of over 65% in size
Summary of the method: as §2

[14] = qHTS of pediatric cancer cell lines to identify multiple opportunities for drug repurposing: Confirmatory screen for Rh41 cells (AID 1347123);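 also: potency is read from the fitted curve at half-maximal effect; 48 h compound exposure; nearly all actives have a fitted effect of over 60% in size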
Summary of the method: as §2

[15] = qHTS of pediatric cancer cell lines to identify multiple opportunities for drug repurposing: Primary screen for OHS-50 cells (AID 1347103); also: potency is read from the fitted curve at half-maximal effect; nearly all actives have a fitted effect of over 40% in size
Summary of the method: as §2

Compound: CN(C)C/C=C(/c1ccc(Br)cc1)c1cccnc1
- Potency [1]: inactive
- Potency [2]: inactive
- outcome [3]: inactive
- Potency [4]: inactive
- Potency [5]: inactive

Compound: CC(N=C(NC#N)Nc1ccncc1)C(C)(C)C (configuration not stated)
- Potency [1]: inactive
- Potency [2]: inactive
- outcome [3]: inactive
- Potency [4]: inactive
- Potency [5]: inactive

Compound: OCCN1CCN(CCCN2c3ccccc3C=Cc3ccccc32)CC1
- Potency [2]: inactive
- outcome [3]: inactive
- Potency [4]: inactive
- Potency [5]: inactive

Compound: OC(CCN1CCCCC1)(c1ccccc1)C1CCCCC1 (configuration not stated)
- Potency [2]: inactive
- outcome [3]: inactive
- Potency [4]: inactive
- Potency [5]: inactive

Compound: COC(=O)[C@H]1[C@H]2C[C@@H]3c4[nH]c5cc(OC)ccc5c4CCN3C[C@H]2C[C@@H](OC(=O)c2cc(OC)c(OC)c(OC)c2)[C@@H]1OC
- outcome [3]: inactive
- Potency [4]: inactive

Compound: Cc1scc2c1N(C(=O)CN1CCN(C)CC1)c1ccccc1NC2=O
- Potency [1]: inactive
- Potency [2]: inactive
- outcome [3]: inactive
- Potency [4]: inactive
- Potency [5]: inactive

Compound: NC(N)=NC(=O)Cc1c(Cl)cccc1Cl
- Potency [1]: inactive
- Potency [2]: inactive
- outcome [3]: inactive
- Potency [4]: inactive
- Potency [5]: inactive

Compound: C[C@]12CCC(=O)C=C1CC[C@@H]1[C@@H]2CC[C@@]2(C)[C@H]1CC[C@]2(O)C(=O)CO
- Potency [1]: inactive
- Potency [2]: inactive
- outcome [3]: inactive
- Potency [4]: inactive
- Potency [5]: inactive

Compound: COc1ccc(CCN(C)CCCC(C#N)(c2cc(OC)c(OC)c(OC)c2)C(C)C)cc1OC (configuration not stated)
- Potency [1]: inactive
- outcome [3]: inactive
- Potency [4]: inactive

Compound: CN1C[C@H](C(=O)N[C@]2(C)O[C@@]3(O)[C@@H]4CCCN4C(=O)[C@H](Cc4ccccc4)N3C2=O)C[C@@H]2c3cccc4[nH]cc(c34)C[C@H]21
- Potency [1]: inactive
- Potency [2]: inactive
- outcome [3]: inactive
- Potency [4]: inactive
- Potency [5]: inactive
- Potency [6]: inactive
- Potency [7]: inactive
- Potency [8]: inactive
- Potency [9]: inactive
- Potency [10]: inactive
- Potency [11]: inactive
- Potency [12]: inactive
- Potency [13]: inactive
- Potency [14]: 3.29 µM (active)

Compound: CN(C)CC[C@@H](c1ccc(Br)cc1)c1ccccn1
- Potency [1]: inactive
- Potency [2]: inactive
- outcome [3]: inactive
- Potency [4]: inactive
- Potency [5]: inactive

Compound: CCN(CC)CCCN(c1ccccc1)C1Cc2ccccc2C1
- Potency [2]: inactive
- outcome [3]: inactive
- Potency [4]: inactive
- Potency [5]: inactive

Compound: CCOC(=O)C1=C(C)NC(C)=C(C(=O)OC)C1c1cccc(Cl)c1Cl (configuration not stated)
- Potency [1]: inactive
- Potency [2]: inactive
- outcome [3]: inactive
- Potency [4]: inactive
- Potency [5]: inactive

Compound: COc1cc(C(=O)OCCCN2CCCN(CCCOC(=O)c3cc(OC)c(OC)c(OC)c3)CC2)cc(OC)c1OC
- Potency [2]: inactive
- outcome [3]: inactive
- Potency [4]: inactive
- Potency [5]: inactive

Compound: CCCN1C[C@H](CSC)C[C@@H]2c3cccc4[nH]cc(c34)C[C@H]21
- Potency [1]: inactive
- Potency [2]: inactive
- outcome [3]: inactive
- Potency [4]: inactive
- Potency [5]: inactive

Compound: Cc1ccc(/C(=C\CN2CCCC2)c2ccccn2)cc1
- Potency [1]: inactive
- Potency [2]: inactive
- outcome [3]: inactive
- Potency [4]: inactive
- Potency [5]: inactive

Compound: NC(N)=N/N=C/c1c(Cl)cccc1Cl
- Potency [2]: inactive
- outcome [3]: inactive
- Potency [4]: inactive
- Potency [5]: inactive

Compound: CNCCC(Oc1ccccc1OC)c1ccccc1 (configuration not stated)
- Potency [1]: inactive
- Potency [2]: inactive
- outcome [3]: inactive
- Potency [4]: inactive
- Potency [5]: inactive

Compound: CCCCNc1ccc(C(=O)OCCN(C)C)cc1
- Potency [1]: inactive
- Potency [2]: inactive
- outcome [3]: inactive
- Potency [4]: inactive
- Potency [5]: inactive

Compound: C#CCN(C)CCCOc1ccc(Cl)cc1Cl
- Potency [1]: inactive
- Potency [2]: inactive
- outcome [3]: inactive
- Potency [4]: inactive
- Potency [5]: inactive

Compound: CCOC(=O)C1=C(C)NC(C)=C(C(=O)OC)C1c1cccc([N+](=O)[O-])c1 (configuration not stated)
- Potency [1]: inactive
- outcome [3]: inactive
- Potency [4]: inactive
- Potency [5]: inactive

Compound: C(=C\c1ccccc1)/CN1CCN(C(c2ccccc2)c2ccccc2)CC1
- Potency [15]: 27.6 µM (active)
- outcome [3]: inactive
- Potency [4]: inactive
- Potency [5]: inactive

Compound: Cc1nc2ccccn2c(=O)c1CCN1CCC(C(=O)c2ccc(F)cc2)CC1
- Potency [1]: inactive
- Potency [2]: inactive
- outcome [3]: inactive
- Potency [4]: inactive
- Potency [5]: inactive
